# Hits are enriched below; roughly 10% of the tested compounds scored in any of these assays.
# JMJD2A Tudor: qHTS Assay for Inhibitors of JMJD2A-Tudor Domain; Lysine-specific demethylase 4A (Homo sapiens), O75164; AlphaScreen JMJD2A-Tudor / H3K4me3 peptide binding; Potency, µM (top dose mostly 114 µM), for inactives: at the top dose activity change, negative = inhibition, most hits filed as inhibitors; actives 4.4% (n = 390,000); AID 504339, 2011; further: on the % scale 0 is the no-effect control and ±100 the full control effect; nearly all actives have a fitted effect of over 50% in size
# HP1b binding inh: HTS for Inhibitors of HP1-beta Chromodomain Interactions with Methylated Histone Tails. Chromobox protein homolog 1 (Homo sapiens), P83916. AlphaScreen HP1-beta / biotin-H3K9me3 peptide binding. Potency, µM (doses to about 114 µM), for the others: at the top dose activity change, negative = inhibition, usual class: inhibitors. actives 0.56% (n = 390,000); further: nearly all actives have a fitted effect of over 70% in size
#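 Compound inhibition of the preformed complex between 50 nM HP1-beta and 50 nM biotinylated H3K9me3 peptide was read by AlphaScreen. Buffer was PBS pH 7.4 with 0.01% Tween-20. Incubations ran 30 min at room temperature, with 10 ug/mL donor/acceptor beads.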
# L3MBTL1 block: qHTS Assay for the Inhibitors of L3MBTL1; actives 0.66% (n = 230,000); Lethal(3)malignant brain tumor-like protein 1 (Homo sapiens), Q9Y468; AlphaScreen L3MBTL1–H3K9me1 peptide binding; Potency, µM (top dose mostly 57.1 µM), for the others: at the highest dose activity, negative = inhibition, most hits filed as inhibitors; AID 485360, 2010; further: on the % scale 0 is the no-effect control and ±100 the full control effect; nearly all actives have a fitted effect of over 60% in size
#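 Displacement of a biotinylated histone H3(1-15) peptide monomethylated at Lys9 (75 nM) from L3MBTL1 (50 nM) was measured by AlphaScreen after a 30 min room-temperature compound incubation; cefsulodin titration served as intraplate control.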
# G9a inh: qHTS Assay for Inhibitors of Histone Lysine Methyltransferase G9a; Potency, µM (doses to about 102 µM), without a hit: top-dose activity, negative = inhibition, most hits filed as inhibitors; actives 8.8% (n = 350,000); Histone-lysine N-methyltransferase EHMT2 (Homo sapiens), Q96KQ7; G9a H3K9 monomethylation, AlphaScreen, 2 h; AID 504332, 2011; further: on the % scale 0 is the no-effect control and ±100 the full control effect; nearly all actives have a fitted effect of over 75% in size
#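 AlphaScreen detection with an anti-monomethyl H3K9 antibody quantified product after a 2 h room-temperature reaction containing 500 nM biotinylated H3K9 peptide, 20 µM SAM and 20 nM enzyme, which had been preincubated 15 min with compound.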
# BAZ2B inh: qHTS Assay for Inhibitors of BAZ2B; Bromodomain adjacent to zinc finger domain protein 2B (Homo sapiens), Q9UIF8; AlphaScreen BAZ2B-H3K14Ac peptide displacement; Potency, µM (doses to about 114 µM), inactives show at the top dose activity change, negative = inhibition, hits mostly inhibitors; actives 4.4% (n = 360,000); AID 504333, 2011; further: on the % scale 0 is the no-effect control and ±100 the full control effect; nearly all actives have a fitted effect of over 60% in size
#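 Multi-concentration screen (max 110 uM) measuring displacement of acetylated histone H3 peptide from BAZ2B by AlphaScreen, using 50 nM protein, 50 nM peptide and 10 ug/mL streptavidin donor plus Ni-chelate acceptor beads.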
# GLS inhibitor: qHTS for Inhibitors of Glutaminase (GLS); actives 0.21% (n = 410,000); Potency, µM (series often up to 45.5 µM), for inactives: at the highest dose activity change, negative = inhibition, hits mostly inhibitors; GLS enzymatic activity, qHTS titration; Glutaminase kidney isoform, mitochondrial (Homo sapiens), O94925; AID 624170, 2012; further: on the % scale 0 is the no-effect control and ±100 the full control effect
#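 Coupled fluorescence readout: glutamate oxidase/HRP/Amplex Red detect glutamate formed by hKGA from L-glutamine (1 mM solution added). Buffer 45 mM KH2PO4 pH 8.2, 0.02% Tween-20; reads at t0 and 30 min RT.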
# * marks the source's active call; other numbers are inactive results; ? = inconclusive; . = not tested or not shown; ! = not confirmed by another sample; [ ] = dose if it differs, or a comment. The call rests on the fitted dose curve; in most records, active means well fitted curve in the direction sought with a large enough effect; inconclusive means small, poorly fitted or top-dose-only effect, or another doubt; inactive means no such curve, though single readings can be large; an effect the other way counts as inactive or inconclusive. Potency means the concentration at half of the fitted maximal effect.
SMILES,JMJD2A Tudor,HP1b binding inh,L3MBTL1 block,G9a inh,BAZ2B inh,GLS inhibitor
COc1ccccc1NC(=O)c1cnc(SCC(=O)N2CCCc3ccccc32)n(C)c1=O,-16%,-2%,.,-5%[59 µM],3%,6%
CC(=O)Nc1nnc(-c2ccc(Cl)s2)o1,-28%,20%,-13%,14µM*,-31%,3%
COc1ccc(Cc2nnc(N/N=C/c3ccc(O)cc3)[nH]c2=O)cc1OC,25µM*,19%,18µM*,89%[59 µM],7.1µM*,-5%
COC(=O)C1=C(C)N(C)C(=O)NC1c1c(OC)ccc2ccccc12 (configuration not stated),-6%,19%,.,?,1%,1%
Cc1cc(/C=C2/NC(=O)NC2=O)c(C)n1-c1sc2c(c1C#N)CCCC2,?,-15%,.,-30%[12.7 µM],?,11%
CCN(Cc1ccccc1)c1ccc(N=Nc2nn(C)c(C)c2[N+](=O)[O-])cc1,6.3µM*,?,16µM*,10µM*,8.9µM*,-7%
O=C(NC1CCCCC1)c1ccc(CSc2nc3ccncc3n2Cc2cccc(F)c2)cc1,-25%,65%,.,3%[59 µM],14%,-5%
FC(F)(F)c1cccc(-c2nn[nH]n2)c1,2%,45%,5%,?,-17%,16%
Cc1noc(Cn2c(=O)c3ccccc3n(CC(=O)Nc3ccc(C(C)C)cc3)c2=O)n1,-16%,21%,.,-33%[59 µM],-14%,-2%
CC1=CC(C#N)(C#N)C(C#N)(C#N)C(c2ccccc2)N1 (configuration not stated),.,.,?,?,35µM*,.
O=C(/C=C/c1ccccc1)NC(=S)NNC(=O)Cc1cccs1,5%,19%,40%,?,11%,17%
O=C(CN1CCOc2ccccc21)NCc1ccc(Cl)cc1,-18%,28%,-13%,50µM*,?,38%
Cc1ccc(N(CC(=O)Nc2cc(C)ccc2C)S(=O)(=O)c2c(C)noc2C)cc1,-3%,35%,.,1%[59 µM],.,0%
COc1ccc(NC(=O)c2ccc3nc[nH]c3c2)c(OC)c1,-15%,24%,-19%,19%,?,2%
CCN(CC)CCn1c(NCc2ccc3c(c2)OCO3)nc2ccccc21,-25%,29%,-14%,?,-4%,28%
O=C(COC(=O)[C@H](Cc1c[nH]c2ccccc12)NC(=O)c1ccc(Cl)cc1)Nc1ccc2c(c1)OCO2,?,-13%,.,?,56µM*,11%
CCNC(=S)NNC(=O)c1cc(-c2cccc(OC)c2)nc2ccccc12,0%,34%,-1%,40µM*,-29%,10%
CC1(C)CC(=O)C(N=Nc2ccc(C(F)(F)F)cc2[N+](=O)[O-])=C(O)C1,50µM*,?,-16%,.,20µM*,6%
CCCCCCCCCCCCC/C=C/[C@@H](O)[C@@H](N)COP(=O)(O)O,.,.,.,34%[59 µM],.,.
COc1ccc(CNCc2c(C(=O)O)c(C)n(Cc3ccc(Cl)cc3)c2C)c(OC)c1,-23%,21%,.,-4%[59 µM],-22%,-5%
CN(C(=S)NC1=CCS(=O)(=O)C1)C1CCCCC1,-5%,32%,.,10µM*,0%,17%
Cc1ccc(S[C@@H](CCN2CC[C@H](NC(=O)OCc3ccccc3)CCC2=O)c2ccccc2)cc1,25µM*,30%,-3%,.,-8%,-3%
Cc1ccc(S(=O)(=O)N/N=C\c2ccc(C)o2)cc1,?,5%,?,?,50µM*,-11%
O=C(CC1C(=O)NCCN1Cc1cccc(Oc2ccccc2)c1)NCCCn1cccn1 (configuration not stated),-25%,9%,-8%,50µM*,-22%,2%
Cc1ccc(C(=O)/C=C/c2ccc(-c3ccccc3[N+](=O)[O-])o2)cc1,?,?,-19%,25µM*,25µM*,0%
SMILES,JMJD2A Tudor,HP1b binding inh,L3MBTL1 block,G9a inh,BAZ2B inh,GLS inhibitor
Cc1cccc(OCC(O)CN2CC3(C)CC2CC(C)(C)C3)c1 (configuration not stated),18µM*,-34%,?,28µM*,?,15%
C#CCOCCOCCOCCNc1nc(N2CCN(C(=O)CCCCCCCCCCNC(=O)[C@H](CCCCN)n3cc(CCCC(=O)O)nn3)CC2)nc(N2CCN(C(=O)CCCCCCCCCCNC(=O)[C@H](CCCN=C(N)N)n3cc(C[C@@H](C)CC)nn3)CC2)n1,56µM*,-23%,-2%,8%[2.33 µM],50µM*,-18%
CCOc1cc(/C=C2\SC(=N)N(c3nonc3N)C2=O)ccc1OCC(N)=O,?,25%,0%,45µM*,?,-10%
N#Cc1ccc(CN2C(=O)c3ccccc3Sc3ccc(C(=O)OCc4ccco4)cc32)cc1,-17%,14%[57 µM],.,-7%[59 µM],-17%,-4%
CCCn1c(=S)[nH]c2sc3c(c2c1=O)CCCC3,-33%,22%,.,-5%,-4%,-1%
c1cc2c3c(cccc3c1)NC1(CCC3(CC1)Nc1cccc4cccc(c14)N3)N2,50µM*,?,?,25%[0.501 µM],28µM*,18%
CCN=C1NN=C(c2cc(C)n(CCc3ccccc3)c2C)CS1,56µM*,?,.,?,-38%,0%
O=C(Nc1cc(C(F)(F)F)ccc1Cl)[C@H](O)CCc1ccccc1,26%,.,.,.,.,.
Cc1cc(C)c(NC(=O)CCC(=O)N2Cc3ccccc3Oc3ncccc32)c(C)c1,-21%,0%,.,3%[59 µM],12%[57.1 µM],2%
COc1ccc(/C=C/c2ccccc2)cc1C1C2C=CCCC2(C)C(=O)N1Cc1ccccc1 (configuration not stated),-26%,16%,.,.,.,.
Cc1cc(C)c2c(=O)c3c(oc2c1)C(=O)N(Cc1ccc(F)cc1)C3c1cccc(O)c1 (configuration not stated),-35%,1%,.,-52%[59 µM],-24%,-7%
COc1cccc(Cn2cnc3c(NS(=O)(=O)c4ccc(Cl)cc4Cl)c(C)c(C)cc32)c1,-30%,24%,-2%,.,-5%,-3%
CN(C)c1ccc(CNC(=O)c2ccccc2NC(=O)c2nsc3ccccc23)cc1,-21%,4%[57 µM],.,-25%[59 µM],-30%,2%
Fc1ccc(C(c2nnnn2Cc2cccs2)N2CCN(c3ccccc3)CC2)cc1 (configuration not stated),-32%,24%,-11%,-4%[59 µM],-4%,17%
COc1ccc(Nc2c(-c3ccco3)nc3cccc(C)n23)cc1,56µM*,?,.,25µM*,22µM*,-2%
CC1CCCC(C)N1c1nnc(N)s1 (configuration not stated),-10%,42%,-2%,18µM*,-16%,-2%
